Assay [1] can be described thus: HepG2 liver cancer cell viability effects, profiling panel, resazurin fluorescence, 24 h, PK04 Diversity Set (AID 1172). Note: test concentration not given here. Conditions: higher = more signal.
Assay [2] in a line: basal S. cerevisiae growth modulation, no modifier, primary screen, OD600, strain BY4716, 24 h, basal condition (AID 1173). Conditions: OD600, 24 h, higher = more signal, called active from +8 up or from −8 down.
A short description of assay [3]: MM1S myeloma cell viability, profiling panel, resazurin fluorescence, basal, 24 h, PK04 Diversity Set (AID 1174).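 Note: MM1S multiple myeloma cell line; test concentration not given here.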 The conditions noted are these: higher = more signal, called active from +8 up or from −8 down.
The target of assay [4] is Dihydroorotate dehydrogenase (quinone), mitochondrial (Plasmodium falciparum (isolate 3D7)) (UniProt Q08210). Nature of the assay: PfDHODH enzyme inhibitors, primary screen, biochemical, C-terminal His tag, absorbance 600 nm (AID 1175).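 Note: recombinant parasite enzyme with a five histidine tag at its C terminus; test concentration not given here.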 Conditions: DCIP absorbance 600 nm, higher = more signal, called active from +8 up or from −8 down.
Assay [5] is described as follows: P. aeruginosa biofilm formation inhibitors, primary screen, strain PAO1, LB-PBS medium, absorbance 600 nm (AID 1176). Note: test concentration not given here. Conditions: P. aeruginosa PAO1 growth/biofilm, A600, 12 h; higher = more signal.
Assay [6] is described as follows: S. cerevisiae RM11-1a growth modifiers, primary screen, strain RM11-1a, OD600, basal, 24 h (AID 1177).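 Note: cultures grown under basal conditions with no added stressor; test concentration not given here.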 Conditions: OD600, 24 h, higher = more signal, called active from +8 up or from −8 down.
Assay [7] is described as follows: E. coli acrAB mutant growth effects, primary screen, E. coli filamentation inducers, strain DRC39, OD650, 24 h (AID 1178).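 Note: growth measured as culture turbidity by optical density at 650 nm; test concentration not given here.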 Conditions: higher = more signal, called active from +8 up or from −8 down.
Assay [8] in a line: E. coli acrAB mutant growth effects, primary screen, E. coli filamentation inducers, strain DRC39, OD650, 48 h (AID 1179).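 Note: screen aims at cell division blockers that make cells filament.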 The conditions noted are these: E. coli DRC39 delta-acrAB growth, higher = more signal, called active from +8 up or from −8 down.
Assay [9] is described as follows: RPMI8226 myeloma cell viability, profiling panel, resazurin fluorescence, basal, 24 h, PK04 Diversity Set (AID 1180).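 Note: RPMI8826 multiple myeloma cell line at 5000 cells per well; test concentration not given here.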 Conditions: higher = more signal.
Assay [10] deals with E3 ubiquitin-protein ligase XIAP (Homo sapiens) (UniProt P98170). Nature of the assay: XIAP binders, primary screen, biophysical, small-molecule microarray, fluorescence 635 nm (AID 1181).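 Note: score merges 667 nm emission and signal to noise over triplicate slides.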 The conditions noted are these: small-molecule microarray binding, higher = more signal.

Structures are written as SMILES. Active and inactive are the calls of the source. Unless noted, the rule behind the calls is not given here.

Sequence of E3 ubiquitin-protein ligase XIAP (Homo sapiens) (P98170 whole entry, looked up): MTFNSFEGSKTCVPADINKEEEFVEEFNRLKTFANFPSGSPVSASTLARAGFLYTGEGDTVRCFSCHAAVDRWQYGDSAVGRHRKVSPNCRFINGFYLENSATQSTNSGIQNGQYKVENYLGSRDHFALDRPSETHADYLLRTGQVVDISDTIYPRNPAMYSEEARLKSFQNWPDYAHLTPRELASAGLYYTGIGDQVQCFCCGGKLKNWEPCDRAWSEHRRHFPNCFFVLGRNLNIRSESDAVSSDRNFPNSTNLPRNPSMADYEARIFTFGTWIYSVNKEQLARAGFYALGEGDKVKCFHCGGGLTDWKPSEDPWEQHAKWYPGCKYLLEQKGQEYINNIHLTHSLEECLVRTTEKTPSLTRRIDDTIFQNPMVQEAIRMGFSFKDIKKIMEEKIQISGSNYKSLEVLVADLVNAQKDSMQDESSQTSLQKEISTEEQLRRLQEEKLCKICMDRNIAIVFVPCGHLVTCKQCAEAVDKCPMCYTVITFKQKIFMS
Sequence of Dihydroorotate dehydrogenase (quinone), mitochondrial (Plasmodium falciparum (isolate 3D7)) (Q08210 whole entry, looked up): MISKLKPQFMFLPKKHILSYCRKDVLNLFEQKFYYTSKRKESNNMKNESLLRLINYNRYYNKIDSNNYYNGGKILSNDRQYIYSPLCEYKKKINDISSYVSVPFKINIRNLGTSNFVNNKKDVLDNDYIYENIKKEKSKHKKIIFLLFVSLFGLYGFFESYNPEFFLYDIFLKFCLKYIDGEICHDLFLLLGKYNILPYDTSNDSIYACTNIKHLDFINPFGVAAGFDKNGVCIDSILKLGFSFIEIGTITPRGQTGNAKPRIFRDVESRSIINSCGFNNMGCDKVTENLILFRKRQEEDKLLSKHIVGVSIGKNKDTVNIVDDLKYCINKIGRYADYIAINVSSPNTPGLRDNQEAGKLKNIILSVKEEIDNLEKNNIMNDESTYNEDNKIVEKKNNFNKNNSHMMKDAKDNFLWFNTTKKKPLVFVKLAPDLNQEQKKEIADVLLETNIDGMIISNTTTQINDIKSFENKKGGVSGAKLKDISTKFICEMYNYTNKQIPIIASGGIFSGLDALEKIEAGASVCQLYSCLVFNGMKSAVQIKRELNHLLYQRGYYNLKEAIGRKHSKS

As to `CC(=O)n1cc(C(O)C2C=CC3C(=O)N(c4ccccc4)C(=O)C3N2Nc2ccc(C(C)C)cc2)c2ccccc21` (stereo not given), the z-score in assay [1] was -1.41; in assay [2], -2.33 (inactive); in [3], -1.12 (inactive); in assay [5] it was 1.44 (inactive); in assay [6], 1.36 (inactive); in [7] it was -0.0648 (inactive). Moreover, the z-score in assay [8] was -0.0683 (inactive); in assay [9] it was -1.06. Besides, the composite z-score in assay [4] was 0.708 (inactive); in [10], 0.0072.

Turning to `COC(=O)[C@@]1(Cc2ccc(OC)cc2)[C@H]2c3cc(C(=O)N4CCCC4)n(Cc4cc(C)n(C)n4)c3C[C@H]2CN1C(=O)c1ccccc1`, the z-score in [1] is -0.646; in assay [2], 1.1 (inactive); in assay [3], -2.09 (inactive); in assay [5] it was -0.222 (inactive); in assay [6] it was 0.472 (inactive); in [7], -0.145 (inactive). In addition, the z-score in [8] is 0.342 (inactive); in assay [9] it was -2.11. In addition, the composite z-score in assay [4] is -0.77 (inactive); in [10] it was -0.02.

Turning to `COCC1=C2[C@@H](CCc3ccccc3)OB(O)C[C@@H]2[C@@H]2C(=O)N(C)C(=O)[C@@H]2C1`, the z-score in assay [1] was -0.227; in assay [2] it was -0.926 (inactive); in assay [3] it was -0.439 (inactive); in assay [5], 0.294 (inactive); in [6], 0.0903 (inactive); in assay [7] it was -0.0919 (inactive). In addition, the values for the z-score in assay [8] and in assay [9] were 0.0253 (inactive) and -0.377, respectively. Further, the composite z-score in assay [4] is -0.173 (inactive); in assay [10], 0.0512.

Take `CN(C)CCCCCCNC(=O)[C@@H]1C[C@@H]2C(=O)N[C@@H](CCCCN)C(=O)N2[C@@H]1c1ccc(O)cc1`: the z-score was -0.0356 in assay [1]; -1.56 (inactive) in assay [2]; 1.79 (inactive) in assay [3]; 1.63 (inactive) in assay [5]; -0.63 (inactive) in [6]; 0.739 (inactive) in assay [7]. For the same molecule, the z-score is -1.59 (inactive) in assay [8] and 0.659 in assay [9]. Moreover, the composite z-score in [4] is -0.0587 (inactive); in [10], 3.51.

For `CC(C)C[C@@H]1NC(=O)[C@@H]2C[C@H](C(=O)NCCCCCC[N+](C)(C)C)[C@H](c3cccc(OCCO)c3)N2C1=O`, the z-score in [1] is -0.482; in [2] it was 0.62 (inactive); in [3], -0.384 (inactive); in [5], 0.683 (inactive); in assay [6], -0.0613 (inactive); in assay [7], -0.466 (inactive). Also, the z-score was -1.15 (inactive) in assay [8] and -0.899 in assay [9]. Also, the composite z-score in assay [4] was -0.317 (inactive); in assay [10], -0.227.

In the case of `Cc1ccc(C(C)CC(O)C2C=CC3C(=O)N(c4ccccc4)C(=O)C3N2Nc2ccc(C#N)cc2)o1` (stereo not given), the z-score in assay [1] was -0.793; in assay [2], -17.1 (active); in assay [3], -3.76 (inactive); in assay [5] it was 0.0616 (inactive); in assay [6], -20.8 (active); in assay [7] it was 0.431 (inactive). In addition, the z-score in assay [8] is 1.14 (inactive); in [9] it was -5.62. The composite z-score in [4] was -1.79 (inactive); in [10], 0.0204.

`CCCCC=C[C@@H](NC(=O)c1ccccc1)c1ccccc1`: the z-score in [1] is -0.35; in assay [2], 0.483 (inactive); in [3] it was 0.0386 (inactive); in assay [5], 1.43 (inactive); in assay [6], 0.0455 (inactive); in assay [7], -1.44 (inactive). Also, the figures for the z-score in assay [8] and in assay [9] were -1.29 (inactive) and -0.321, respectively. In addition, the composite z-score in [4] was -0.845 (inactive); in assay [10] it was 0.0348.

In the case of `CC(C)OC(=O)CC(=O)CC(O)c1ccc([N+](=O)[O-])cc1` (stereo not given), the z-score is -0.55 in assay [1]; -1.41 (inactive) in [2]; -0.119 (inactive) in [3]; -0.088 (inactive) in [5]; 0.0857 (inactive) in assay [6]; -0.346 (inactive) in assay [7]. The z-score is 0.0547 (inactive) in [8] and -0.0948 in assay [9]. Further, the composite z-score in assay [4] is -1.12 (inactive); in assay [10], -0.212.

With `COc1cccc(/C=C(\C#N)C(=O)Nc2c(C)n(C)n(-c3ccccc3)c2=O)c1`, the z-score is 0.665 in assay [1]; -1.81 (inactive) in [2]; -1.82 (inactive) in [3]; 0.792 (inactive) in assay [5]; -0.6 (inactive) in assay [6]; 0.575 (inactive) in [7]. Moreover, the z-score was 1.15 (inactive) in assay [8] and 0.191 in assay [9]. Also, the composite z-score in assay [4] was -1.14 (inactive); in [10], 0.0775.

With `O=C1C[C@@](C(=O)NCC(F)(F)F)(c2ccc([N+](=O)[O-])cc2)[C@@H](c2ccc(CO)cc2)N1CC12CC3CC(CC(C3)C1)C2`, the z-score was -1.85 in assay [1]; 0.188 (inactive) in assay [2]; -1.4 (inactive) in [3]; 0.36 (inactive) in [5]; 0.419 (inactive) in assay [6]; -0.229 (inactive) in assay [7]. Besides, the figures for the z-score in assay [8] and in assay [9] were -0.684 (inactive) and -2.92, respectively. Also, the composite z-score in assay [4] is 0.042 (inactive); in assay [10], 0.144.

On to `[N-]=[N+]=NCc1ccccc1[C@H]1OC(c2ccc(OCCCO)cc2)=N[C@@]1(CCS(=O)(=O)c1ccccc1)C(=O)NCc1ccccc1`, for which the z-score in assay [1] is 1.18; in assay [2], 0.879 (inactive); in assay [3], -0.0789 (inactive); in assay [5], -0.4 (inactive); in assay [6] it was 2.19 (inactive); in [7], 1.01 (inactive). The z-score in assay [8] was 0.536 (inactive); in [9], 0.032. For the same molecule, the composite z-score is 0.786 (inactive) in [4] and 0.129 in [10].

Turning to `COCCOC(=O)N1C(=O)[C@@]2(c3cc(C#CCNC(N)=O)ccc31)[C@H](c1ccc(OCCO)cc1)N1[C@H](c3ccccc3)[C@H](c3ccccc3)OC(=O)[C@H]1[C@@H]2C(N)=O`, the z-score in assay [1] is -0.373; in [2] it was 1.19 (inactive); in assay [3], 0.421 (inactive); in [5], 0.858 (inactive); in assay [6] it was 2.4 (inactive); in assay [7], 0.146 (inactive). Further, the z-score in assay [8] was 0.384 (inactive); in assay [9], 0.637. For the same molecule, the composite z-score is -0.0174 (inactive) in [4] and -0.0414 in [10].

`CCOC(=O)C[C@H]1[C@H](OC(=O)c2ccccc2-c2ccccc2)[C@@H](NC(=O)c2ccccc2)c2cc(OCCCO)ccc2N1C(=O)c1ccccc1`: the z-score in [1] was -0.632; in [2], 0.474 (inactive); in [3] it was -0.287 (inactive); in assay [5], -0.0582 (inactive); in assay [6] it was 0.383 (inactive); in assay [7], -0.536 (inactive). For the same molecule, the z-score is -0.508 (inactive) in assay [8] and -0.0741 in assay [9]. Besides, the composite z-score was 0.374 (inactive) in assay [4] and 0.0871 in [10].
